# Reference: PubChem BioAssay
# The source made the active and inactive calls.
# Key:
# [1] = system: XIP peptide (Xip251-270) binding; assay: XIP fragment 251-270 binding compounds – biochemical, small-molecule microarray, fluorescence 635/667 nm, 0.1 µg/mL protein, primary screen (AID 1182); settings: fluorescent protein binding, 635 nm, higher = more signal, called active from +8 up or from −8 down
# XIP peptide (Xip251-270) = assay: compounds binding XIP fragment 251-270 – biochemical, small-molecule microarray, fluorescence 635/667 nm, 0.5 µg/mL protein, primary screen (AID 1183); settings: fluorescence 635 nm, higher = more signal
# [2] = blood-stage malaria parasite viability loss – strain 3D7, DAPI fluorescence, 100 nL, primary screen (AID 1184);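 further: parasites grown inside human red blood cells in medium with human serum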; settings: P. falciparum 3D7 growth, 3 d, higher = more signal
# [3] = target: Homeobox protein Hox-A13 (Mus musculus) (UniProt Q62424); assay: disruptors of Hoxa13 oligonucleotide interaction – biochemical, fluorescence polarization, labeled oligonucleotide, primary screen (AID 1185); settings: Hoxa13:DNA binding, 15 min, higher = more signal, called active from +8 up or from −8 down
# Sequence of Homeobox protein Hox-A13 (Mus musculus) (Q62424 whole entry, looked up): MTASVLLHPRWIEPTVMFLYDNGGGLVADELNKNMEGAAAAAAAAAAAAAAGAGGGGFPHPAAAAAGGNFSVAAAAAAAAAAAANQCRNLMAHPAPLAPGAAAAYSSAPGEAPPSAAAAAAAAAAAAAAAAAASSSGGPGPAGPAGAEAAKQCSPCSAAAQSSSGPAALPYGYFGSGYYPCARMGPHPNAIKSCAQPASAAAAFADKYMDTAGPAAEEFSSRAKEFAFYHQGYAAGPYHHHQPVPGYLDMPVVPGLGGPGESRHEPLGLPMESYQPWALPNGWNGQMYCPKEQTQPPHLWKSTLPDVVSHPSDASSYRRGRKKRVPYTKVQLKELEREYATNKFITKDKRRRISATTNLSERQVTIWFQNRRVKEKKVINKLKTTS
SMILES,composite z-score [1],composite z-score (XIP peptide (Xip251-270)),z-score [2],z-score [3]
CO[C@H]1COC(=O)CC=C[C@H](C)[C@@H](OC)COC(=O)[C@@H](C)COC(=O)CC=C[C@@H]1C,-0.0653 (inactive),-0.396,-0.276,-1.42 (inactive)
COc1cc(O)c(C(=O)C=Cc2ccc3c(c2)OCO3)c(OC)c1,-0.156 (inactive),-0.218,-0.973,-0.978 (inactive)
CCOC(=O)[C@H](CC(C)C)NC(=O)CCC1CC(OC(=O)NCc2ccc3c(c2)OCO3)CC2(CCCC(COC(=O)NCC3CCCCC3)O2)O1 (stereo partly drawn),0.269 (inactive),0.0826,-1.77,-6.18 (inactive)
O=C1[C@H]2[C@H]3[C@H](O)[C@H](O)CC(=NOC[C@@H](O)COCc4ccco4)[C@@H]3CC[C@H]2C(=O)N1C[C@@H]1CCCO1,0.0071 (inactive),0.791,0.965,0.515 (inactive)
C=C(C)C(=O)OCC1CN2[C@@H](CC[C@@H](C)[C@@H]2c2ccc(Br)cc2)C(=O)O1 (stereo partly drawn),-0.0135 (inactive),0.446,-0.19,-1.71 (inactive)
COc1ccc(O[C@H]2C=C[C@@H](c3ccccc3)O[C@@H]2CON=C(C)CCC(=O)OC[C@H]2O[C@H](c3ccccc3)C=C[C@@H]2Oc2ccc(OC)cc2)cc1,0.392 (inactive),-0.0127,-1.61,-0.19 (inactive)
COC(=O)[C@@H]1CC[C@H](C)[C@@H](c2ccc(C)cc2)N1C(=O)c1ccc(C=NOCC[C@@H]2C=C[C@H](OC(C)=O)[C@@H](COC(C)=O)O2)cc1,-0.425 (inactive),0.484,-0.316,-5.26 (inactive)
